# GPR151 ag – activators of human GPR151. PathHunter beta-arrestin GPR151 cells, luminescence. Q8TDV0. actives 1% (n = 650,000). AID 1508602. activation, % at 11.2 µM; in the data active = activation above about 4.9%;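 also: 0% = median of compound wells and 100% = cells with positive control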
# Target sequence (Q8TDV0 whole entry, looked up): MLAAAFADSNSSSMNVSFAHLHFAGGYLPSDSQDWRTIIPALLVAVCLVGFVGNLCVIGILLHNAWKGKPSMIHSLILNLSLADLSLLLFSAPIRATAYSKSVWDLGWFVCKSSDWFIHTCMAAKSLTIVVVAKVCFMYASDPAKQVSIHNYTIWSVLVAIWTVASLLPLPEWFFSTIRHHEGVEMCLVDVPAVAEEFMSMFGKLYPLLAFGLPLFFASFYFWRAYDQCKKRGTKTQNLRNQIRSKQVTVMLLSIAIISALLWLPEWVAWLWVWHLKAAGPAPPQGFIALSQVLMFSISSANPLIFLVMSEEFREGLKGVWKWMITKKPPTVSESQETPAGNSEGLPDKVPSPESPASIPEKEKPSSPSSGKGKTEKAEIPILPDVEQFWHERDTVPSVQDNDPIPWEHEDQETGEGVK
# TEAD-YAP block – TEAD-YAP interaction inhibition. HEK-TIYL cells, TEAD-Gal4/YAP UAS-luciferase luminescence. inhibition, % at 9.12 µM. actives 1.4% (n = 640,000); in the data active = inhibition above about 32%;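 also: 0% = median of test compound wells and 100% = reference inhibitor wells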
# FBW7 act – human FBW7 E3 ligase activation, primary screen. AlphaScreen FBW7–phospho-cyclin E peptide binding, activator screen. normalized activity (activation), % at 26.1 µM. actives 0.13% (n = 650,000). AID 1259310; in the data active = normalized activity above about 1.9%;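 also: purified mutant Fbw7 with reduced substrate affinity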
# MITF inh – blocks human microphthalmia-associated transcription factor. O75030. AlphaScreen MITF homodimerization, bead proximity signal. inhibition, % at 2.6 µM. actives 0.91% (n = 650,000); in the data active = inhibition above about 50%;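 also: 0% = vehicle wells with protein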
# GPR151 confirm – human GPR151 activation, confirmation screen; AID 1508609; activation, % at 11.2 µM; shares compounds with GPR151 ag; GPR151 PathHunter beta-arrestin cells, luminescence, 90 min; % of EA-reagent control over plate median; 6,700 tested, under 10 active;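 active = mean percent activation across replicates above the confirmation screen cutoff of 4.91%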
# GPR119 ag – activates human GPR119 in a GPR151 counter-screen; shares compounds with GPR151 ag; GPR119 PathHunter beta-arrestin cells, luminescence, 90 min; 0 = compound-well median, 100 = enzyme-acceptor control; activation, % at 11.2 µM; actives 0.3% (n = 6,700);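 active = mean percent activation in the counterscreen above 29.09%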;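 also: counterscreen on off-target GPR119 to flag nonselective hits from the GPR151 activator screen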
# * marks the source's active call; other numbers are inactive results; nt = no result shown. Compounds with a hit are over-represented: about 3.5% of the library has one in this group of screens.
SMILES,GPR151 ag,TEAD-YAP block,FBW7 act,MITF inh,GPR151 confirm,GPR119 ag
CC1(C)Cc2ccccc2/C(=C/C(=O)Nc2ccc([N+](=O)[O-])cc2)N1,5.5*,-5.2,0.3,-16.5,0.7,11.5
CCOc1ccc(C(=O)N2CCCC(c3ncncc3-c3ccncc3)C2)o1 (centres undefined),2.5,3.2,0.0,9.8,nt,nt
Cc1ccc(NC(=O)c2cc3c(=O)n4ccccc4nc3n2C)cc1F,5.6*,0.9,0.8,13.8,0.3,-1.9
CC1(C)Cc2c(sc3nc(SCc4ccc(Br)cc4)n(Cc4ccccc4)c(=O)c23)CO1,0.8,4.3,0.0,7.0,nt,nt
O=C(O)c1cc(C2COc3ccccc3O2)nc2ccc(-c3cn[nH]c3)cc12 (centres undefined),12.6*,3.8,0.0,20.8,0.6,2.6
COC(=O)c1cc(CNC(=O)c2cn3ccccc3n2)cc(NC(=O)Cc2ccsc2)c1,-0.4,-10.7,-0.1,-0.4,nt,nt
O=C(NCC1CCCO1)c1ccc(CNc2nc(=S)[nH]c3ccccc23)cc1 (centres undefined),0.9,4.7,-0.1,8.9,nt,nt
C[N+](C)(C)C/C=C1/COCO1,13.5*,2.2,0.1,11.4,-1.0,-8.2
CCN(CC)c1ccc(C(=O)Nc2nc3c(s2)C(=O)CC(C)(C)C3)cc1,5.2*,1.0,0.0,1.3,-0.3,2.6
O=C(c1cscn1)N1CCC(CO)(Cc2ccccc2C(F)(F)F)CC1,-0.4,4.0,-0.1,0.5,nt,nt
CCOC(=O)C1=C(O)/C(=C/c2ccc(C(=O)OC)cc2)SC1=NC(=O)c1ccccc1,6.7*,-0.2,0.2,3.6,0.1,-2.4
COc1ccc(C2(NC(=O)c3snnc3C)CCCCC2)cc1,20.4*,0.2,-0.1,1.2,0.0,-1.1
O=C(Nc1cccc(-c2ccc3nncn3n2)c1)c1ccc(Br)o1,3.1,16.9,0.0,-1.0,nt,nt
COc1ccc(N2CCN(S(=O)(=O)Cc3ccccc3)CC2)cc1,6.8*,3.6,-0.1,-9.5,-0.9,-11.6
CCc1cccc(C)c1NC(=O)C(C)C,-1.4,-5.1,0.7,16.5,nt,nt
COC(=O)c1ccc2c(c1)C(=O)/C(=C/c1ccc(O)c(OC)c1)O2,1.0,-1.9,0.3,3.8,nt,nt
Cc1ccc(N2C(=O)CSC2c2ccc(C3SCC(=O)N3c3ccc(C)cc3)cc2)cc1 (centres undefined),1.4,4.8,-0.1,0.8,nt,nt
COc1cc(-c2cn[nH]c2)cc2c(=O)[nH]c(C3COc4ccc(C)cc4C3)nc12 (centres undefined),5.6*,7.0,0.3,9.9,-0.6,-5.7
O=C(O)CCc1nn2c3ccccc3n(CC(=O)O)c2nc1=O,21.3*,7.3,-0.1,-7.7,0.2,4.6
Cc1c(C(=O)Nc2cccc(NC(=O)c3cccs3)c2)cccc1[N+](=O)[O-],5.5*,-2.8,-0.2,-26.6,-1.4,-7.8
CCc1c(C)nc2sc(C(=O)c3ccc(Br)cc3)c(N)c2c1C,0.5,1.1,0.0,-13.2,nt,nt
O=C1CCSc2c1cccc2C(=O)NCc1ccc2c(c1)OCO2,5.6*,26.4,0.3,2.6,0.6,1.5
O=C(NC1CCC(NC(=O)c2cccc(F)c2)CC1)c1cccc(F)c1 (centres undefined),9.4*,3.6,0.1,-1.4,0.0,-4.8
CC(=O)N1CCC(=NNC(=O)c2cc([N+](=O)[O-])cc([N+](=O)[O-])c2)CC1,-0.7,1.1,0.4,14.1,nt,nt
Cc1c(Cl)cccc1-n1c(SCC(=O)c2ccc(Br)cc2)nc2[nH]ncc2c1=O,0.4,7.5,0.0,3.6,nt,nt
SMILES,GPR151 ag,TEAD-YAP block,FBW7 act,MITF inh,GPR151 confirm,GPR119 ag
CCCOC(=O)CSC1=C(C#N)C(c2ccc3c(c2)OCO3)CC(=O)N1 (centres undefined),3.3,0.6,-0.1,-1.5,nt,nt
COc1ccccc1C(=O)Nc1ccccc1-c1nnn(CC(=O)NCc2ccco2)n1,5.3*,9.7,0.0,3.2,-0.1,-6.2
COc1ccc(OC)c(/C=C/c2nc3ccccc3c(=O)n2-c2ccc(Br)c(C)c2)c1,-0.3,4.5,-0.1,-2.2,nt,nt
CCC(C)CC(=O)Nc1nc2c(s1)C(=O)CC(C(=O)N(C)C(C)C)C2 (centres undefined),7.1*,-6.5,0.1,-1.3,0.1,0.5
COc1ccc(C(O)CN2C3=NCCCN3c3ccccc32)cc1 (centres undefined),5.1*,-2.2,-0.1,-17.7,0.8,19.4
COc1cccc2cc(C(=O)/C=C/c3cccc(F)c3)c(=O)oc12,5.4*,-2.0,-0.1,-6.5,0.0,1.0
Nc1nnc(Cc2cccc(Br)c2)s1,11.1*,0.9,-0.2,11.0,1.2,21.6
O=C(Cc1cn(-c2ccc(Cl)nn2)c2ccccc12)NCCOc1ccccc1,6.9*,2.4,0.1,5.5,0.5,-2.1
O=C(CCc1nnc(COc2ccccc2)o1)NCc1ccc2c(c1)OCO2,0.2,-8.6,-0.1,4.1,nt,nt
O=C(COc1ccc(Cl)cc1)Nc1ccc(O)cc1,-0.4,1.9,-0.1,-4.7,nt,nt
O=[N+]([O-])c1ccc(N2CCCCC2)cc1NCCOc1ccc(Cl)cc1,1.6,-1.4,0.0,13.5,nt,nt
CCNC(=S)Nc1ccc(Cl)c(S(=O)(=O)N2CCOCC2)c1,6.6*,-2.3,-0.1,12.1,-0.5,-6.9
CCOC(=O)N1CCN(c2c(NC3CCCCC3)c(=O)c2=O)CC1,-0.1,1.3,0.1,9.7,nt,nt
COC(=O)c1ccc(Cn2c(C)nc3cc4c(cc32)OCCO4)cc1,-0.5,-60.9,0.2,10.9,nt,nt
O=C(CCC1(Cc2ccc3c(c2)OCO3)CCC(=O)N1)NCc1cnn(-c2ccccc2)n1 (centres undefined),7.1*,9.9,0.0,2.3,0.7,5.6
COCCNC(=O)C1CCCN(S(=O)(=O)c2c(C)noc2/C=C/c2cccs2)C1 (centres undefined),5.3*,-0.3,-0.4,-8.4,0.9,3.8
CC(=O)c1ccc(NC(=O)C(Cc2ccccc2)n2cccc2)cc1 (centres undefined),5.2*,5.0,0.0,6.7,-0.5,6.2
CC(=O)NCCNC(=O)CCn1c(=O)[nH]c2ccccc2c1=O,1.4,-3.2,-0.1,1.6,nt,nt
O=C(COc1ccc(F)cc1)Nc1cccc(C(=O)O)c1,6.5*,-10.3,0.2,6.2,0.9,18.1
COCCCNC(=O)Cc1ccc(F)cc1,-0.3,9.8,0.1,0.1,nt,nt
COc1ccc(C2=NN(CC(=O)Nc3cc(C)ccc3C)C(=O)CC2)cc1,0.2,-5.6,0.1,-21.2,nt,nt
CCOc1ccc(-c2nc3s/c(=C\c4ccccc4F)c(=O)n3n2)cc1,10.8*,-5.3,0.1,-0.5,-0.5,3.8
COc1ccc(NC(=O)C2CC3CCCN3C23C(=O)N(C)c2ccccc23)cc1OC (centres undefined),5.2*,-2.9,0.2,3.9,0.8,5.1
COC(=O)C1=C(C)NC(=O)NC1c1cc(Br)c(OC)c(OC)c1 (centres undefined),-2.1,-8.3,0.0,-12.8,nt,nt

# Compound activity as filed in PubChem.
